# MITF act = activators of MITF-driven TRPM1 promoter activity in SK-MEL-5 cells; activation, % at 12.5 µM; AID 588334; SK-MEL-5 TRPM1-promoter luciferase, 24 h; % of positive control, neutral wells = 0; actives 0.75% (n = 300,000);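 active = mean activation of at least 80% with every replicate also reaching 80%; inconclusive = mean reaches 80% but some replicate falls short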;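 note: 0% = neutral control wells and 100% = parthenolide positive control wells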
# Wnt act = activates Wnt/beta-catenin signaling in a reporter cell assay; AID 743398; actives 1.2% (n = 300,000); activator, plate reader; activation, % at 9.35 µM; in the data active = activation above about 30%, passing the limit was not always enough; inconclusive = no clear call, values can overlap the other calls;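 note: 0% = neutral control wells and 100% = positive control wells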
# Ecoli rRNA inh = selective bacterial rRNA inhibition in E. coli | E. coli WT GFP vs humanized-ribosome RFP mutants, fluorescence, 24 h; hits give low values; DMSO median 0, no signal -100 | GFP signal change (wild-type ribosome), % (no concentration beside the values) | actives 1.6% (n = 350,000) | AID 720706;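 active = significant combined selectivity score with lowered wild-type GFP, culture density cut under 30%, mutant RFP and density less affected; inactive = any of these conditions unmet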
# MLL AF4-AF9 inh = MLL-AF4/AF9 protein interaction inhibition | AlphaScreen, biotin-AF4 peptide binding to FLAG-AF9 | actives 0.47% (n = 350,000) | inhibition, % at 10 µM | P42568;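 active = every replicate reaching a set inhibition limit, whatever the replicate mean, cut at about 25% in these data; inconclusive = mean inhibition reaches that limit but some replicates miss it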;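 note: 0% = plate neutral control median and 100% = total signal loss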
# Target sequence (P42568 whole entry, looked up): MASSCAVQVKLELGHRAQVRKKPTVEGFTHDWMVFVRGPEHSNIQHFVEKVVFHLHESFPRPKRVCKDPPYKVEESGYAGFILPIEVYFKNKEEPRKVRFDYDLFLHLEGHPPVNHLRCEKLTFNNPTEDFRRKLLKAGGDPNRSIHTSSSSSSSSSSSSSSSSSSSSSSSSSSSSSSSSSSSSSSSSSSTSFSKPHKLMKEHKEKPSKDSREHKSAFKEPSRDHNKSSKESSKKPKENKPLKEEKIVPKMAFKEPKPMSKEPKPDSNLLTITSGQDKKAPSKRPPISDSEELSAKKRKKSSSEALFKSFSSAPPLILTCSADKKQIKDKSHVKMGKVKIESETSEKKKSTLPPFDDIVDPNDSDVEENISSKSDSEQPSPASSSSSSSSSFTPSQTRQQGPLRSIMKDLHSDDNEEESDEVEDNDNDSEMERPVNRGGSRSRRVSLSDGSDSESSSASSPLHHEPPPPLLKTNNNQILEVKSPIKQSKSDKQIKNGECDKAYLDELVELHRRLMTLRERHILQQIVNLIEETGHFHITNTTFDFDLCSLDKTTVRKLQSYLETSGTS
# esBAF inh = SWI/SNF esBAF complex inhibition. mouse ES cells, Bmi1-luciferase knock-in reporter, 24 h; 100% = twice the neutral-well signal. reporter increase, % at 12.5 µM. actives 2% (n = 350,000). AID 602393; in the data active = activation above about 40%; inconclusive = no clear call, values can overlap the other calls;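 note: 0% = median of the plate's neutral control wells and 100% = double that signal; a rise in the Bmi1 reporter signal indicates esBAF inhibition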
# An asterisk follows results filed as active; u = inconclusive; x = no result shown. Rows were chosen to be rich in hits. Some 3.7% of all compounds tested hit in one or more screens of this group.
SMILES,MITF act,Wnt act,Ecoli rRNA inh,MLL AF4-AF9 inh,esBAF inh
C[C@@H]1CN([C@H](C)CO)C(=O)c2cccc(NC(=O)Nc3ccc4c(c3)OCO4)c2O[C@H]1CN(C)S(=O)(=O)c1cccs1,x,x,1,2,47*
COC(=O)CNc1c(-c2ccccn2)nc2ccc(Br)cn12,x,40*,x,x,15
Cc1ccccc1C(=O)c1cccn1CC(=O)NCc1ccc(F)cc1,6,0,9,0,2
COc1cc(OC)cc(C(=O)NC(=S)N2CCCCCC2)c1,3,0,-31*,3,x
Cc1ccc(OCc2cc(C(=O)N(CCO)Cc3cccs3)no2)cc1C,86*,27,-19,0,84*
COc1ccc2nc(NC(=O)C3CCN(C(=O)c4ccco4)CC3)sc2c1,x,10,-1,4,53*
C[C@@H]1CN([C@@H](C)CO)C(=O)c2cccc(NC(=O)c3nc4ccccc4s3)c2O[C@@H]1CN(C)Cc1ccc(-c2ccccc2)cc1,x,x,4,2,4
COc1ccc(-n2ncc3c(NCc4cccnc4)ncnc32)cc1,68,43*,-18,-3,55*
O=C(O)c1ccc(N/N=C/C(Br)=C/c2ccccc2)cc1,60,27,-9,8,74*
Cc1cc(NC(=O)CSc2nccn2-c2cccc(F)c2)no1,10,9,-4,-2,x
COC1C=COC2(C)Oc3c(C)c(O)c4c(O)c(c(CN5CCN(C)CC5)c(O)c4c3C2=O)NC(=O)C(C)=CC=CC(C)C(O)C(C)C(O)C(C)C(OC(C)=O)C1C (configuration not stated),x,-2,-24,0,x
O=C(Nc1nc2c(F)c(F)c(F)cc2s1)c1ccco1,u,25,1,-4,53*
COc1ccc(-c2noc(CCC(=O)N3CCN(c4cccc(OC)c4)CC3)n2)cc1,-5,-1,-32*,-3,-1
Cc1cccc(C2C3=C(Nc4[nH]n(-c5ccccc5)c(=O)c42)c2ccccc2C3=O)c1 (configuration not stated),5,-4,-38*,5,x
Nc1nnnn1/N=C/C=C/c1ccccc1,23,x,x,x,19
CN(N=O)c1ccc(C=C2C=Cc3ccccc32)cc1,75,9,-6,-3,x
COc1cccc(CN2CCC3(CC2)CN(C(=O)Nc2ccc(F)cc2)[C@H](CO)c2c3c3ccc(OC)cc3n2C)c1,x,x,-22,36*,x
O=C(Nc1cccc(-c2cn3c(n2)SCC3)c1)c1ccc2c(c1)OCO2,19,9,3,-1,49*
COC(=O)[C@H](CCSC)NC(=O)c1cccnc1SC,x,36*,5,x,x
N#CC1=C2SCC(O)(c3ccccc3)N2C(=O)CC1c1ccccc1F (configuration not stated),-29,8,x,x,x
C[C@@H]1CN([C@H](C)CO)C(=O)Cc2cc(NC(=O)Nc3ccc(F)cc3)ccc2O[C@@H]1CN(C)C(=O)Nc1ccccc1,x,x,-3,2,0
CC(C)(C)[S@](=O)N1Cc2cc(C(=O)NCCc3ccncc3)nc(-c3cccc(-c4cccnc4)c3)c2[C@@H]1CCO,x,x,-3,0,5
Cc1cccc(NC(=O)COc2ccc(Br)cc2/C=N/O)c1,122*,15,-44*,0,x
Cc1ccc(C)c(NC(=S)/C(=C(\[O-])c2ccc(OC(F)F)cc2)[n+]2ccccc2)c1,-1,-1,15,-1,-2
O=C(NCc1cccs1)c1cc(-c2ccc(O)cc2)on1,58,37*,-1,-3,u
SMILES,MITF act,Wnt act,Ecoli rRNA inh,MLL AF4-AF9 inh,esBAF inh
COC(=O)[C@@]1(Cc2ccccc2)[C@H]2C(=O)N(C)C(=O)[C@H]2[C@H]2CN=C(SCc3ccccc3)N21,1,-3,-16*,3,-3
CN1C(=O)NC(c2ccccc2)(C(F)(F)F)S/C1=C(/C#N)c1nnc(N2CCOCC2)n1-c1ccccc1 (configuration not stated),-4,67*,-12,1,x
C=C1c2ccccc2O[C@H](C(=O)OCC)[C@H]1OC,2,-2,8,-10,1
O=C(NCCc1ccccc1)c1ccc(-c2cccnc2)c2ccoc12,x,18,-37,-1,44*
Nc1nc(NCC2CCCO2)nc(Nc2cccc(F)c2)c1[N+](=O)[O-] (configuration not stated),x,-2,18,31*,x
CCc1ccc(CNc2ccc(O)cc2)cc1,2,x,x,x,x
Cc1cc(C(C)(C)C)cc(C)c1COC(=O)C1CCC(=O)N1 (configuration not stated),-12,-2,x,x,-10
Cn1cc(Cl)c(C(=O)Nc2nc3ccc(Cl)cc3s2)n1,64,x,x,x,112*
O=C(c1cccc(F)c1)N1C[C@@H]2[C@H](c3ccccc31)[C@@H](CO)N2C(=O)C1CCCCC1,x,x,1,0,0
CC(=O)N1CCN(Cc2nc3cc(NC(=O)C4CCCCC4)ccc3n2C)CC1,0,u,x,x,11
CCC(=O)N1CCN(c2ccc(NC(=O)c3cc4ccccc4o3)cc2)CC1,34,x,x,x,25
CCCNC(=O)c1cc(-c2ccc3c(c2)OCO3)on1,53,33*,1,-5,-10
O=C(/C=C/c1cccs1)Nc1cccnc1,92*,12,-8,0,x
CN(C)c1ccc(NC(=O)CN2CCC(NC(=O)C3CCCCC3)CC2)cc1,-12,-1,2,51*,-5
COc1ccc(C(=O)Nc2ccc3c(c2)nc2n3CCSC2)cc1,x,49*,x,x,33
CCOC(=O)c1c(C)oc2ccc(OCC(=O)C(C)(C)C)cc12,3,x,x,x,-3
CN(C)c1ncnc2c1ncn2CCn1cnc2c(N(C)C)ncnc21,-4,0,1,-1,0
C[C@]12C(=O)N(c3cccc(Cl)c3)C(=O)N1[C@H]1c3ccccc3OC[C@@H]1[C@H]2c1ccccc1,-1,x,x,x,-3
Cc1cccc(-c2noc(CCC(=O)NCc3ccccc3)n2)c1,x,2,x,x,-11
O=[N+]([O-])c1ccc2nc(-c3cccnc3)[nH]c2c1,23,3,-12,2,20
CC(=O)CCSc1ncnc2sc(-c3ccccc3)cc12,69,43*,-23,-2,77*
CCOC(=O)c1c(S(=O)(=O)NCC(=O)Nc2cc(C)ccn2)c(C)n(C)c1C,5,0,4,-1,8
COc1ccc(CNC(=O)CCN2C(=O)c3ccccc3S2(=O)=O)cc1,3,-3,1,-1,3
Cc1csc(NC(=O)c2cc3c(s2)-c2ccccc2OC3)n1,7,u,-24,-6,86*
COc1c(C)cccc1C(=O)Nc1ccc(N2CCOCC2)c(Cl)c1,89*,x,x,x,59*
Cc1csc(NC(=S)NC(=O)c2ccccc2)n1,109*,24,-4,-5,u
Cc1ccc(-c2noc(C3CCCN(C(=O)c4cccc([N+](=O)[O-])c4)C3)n2)o1 (configuration not stated),23,0,7,4,20

# Screens deposited in PubChem BioAssay by Broad Institute.
